Test results published in PubChem BioAssay AID1508635 (National Center for Advancing Translational Sciences (NCATS), 2021).
Inconclusive results are not listed. Calls of active or inactive are those of the source. Calls come from the whole dose curve; as a rule, active = well fitted inhibition curve with a large enough effect; inconclusive = small, poorly fitted or top-dose-only effect; inactive = no such curve, though single readings can be large or run the other way. Numbered stars: 1 amine (or outer) side, 2 acyl side, 3 side chain; on linkers, the order of the positions; unused ones are H or OH. Bridge positions count the residues as written; N and C are the ends. Square brackets hold non-standard residues; d marks the D form. Peptide text beside a SMILES is read from it. I, II: the chains in the order shown. * marks the point of attachment. ξ: configuration not given here. Actinocin(9to1) = Cc1c2oc3c(C)ccc(C(=O)[*:1])c3nc-2c(C(=O)[*:2])c(N)c1=O; ξNMeV = CNC(C(=O)O)C(C)C; Cbz = O=C(OCc1ccccc1)*; ξV = CC(C)C(N)C(=O)O; Sar = CNCC(=O)O

What follows are compounds tested on zebrafish Abcb4 (ABCB1 homolog) (assay: qHTS for characterization and localization of zebrafish homologs of the human ABCB1 multidrug transporter: ABCB4 transfected cells). Conditions: CellTiter-Glo viability luminescence, 72 h; series mostly up to 46.1 µM.
Excerpt: The zebrafish has emerged as a potential model to study the blood-brain barrier (BBB) given its similarities with mammalian systems. However, little information has been available with regard to homologous ATP-binding cassette transporters expressed at the zebrafish BBB. Two transporters that are highly expressed at the human BBB are P-glycoprotein (P-gp, encoded by the ABCB1 gene) and ABCG2 (encoded by the ABCG2 gene). In this study, we focus on characterization of P-gp homologs in the zebrafish, which has two genes that are homologous to human ABCB1 - abcb4 and abcb5. We generated stably-transfected cell lines to determine their substrate specificities. […] Zebrafish abcb4 also colocalized with claudin 5 expression in brain endothelial cells.
A high-throughput screen was performed as previously described on empty vector transfected cells, P-gp-overexpressing MDR-19 cells and cells transfected with full-length zebrafish abcb4 (ZF Abcb4) or abcb5 (ZF Abcb5). Briefly, cells were plated into 1536-well plates at a density of 500 cells/well in 5 uL media. P-gp substrate compounds (approximately 90) selected from our previous study were then added at varying concentrations using a 1536-head pin tool (Kalypsis, San Diego, CA) and plates were incubated at 37C in 5% CO2 for 72 h. CellTiter-Glo reagent (Promega) was dispensed into the wells, incubated for 5 min and luminescence was read on a ViewLux instrument (Perkin-Elmer).
Cytotoxic compounds were defined as those that yielded a curve class of -1.1, -1.2, -2.1, -2.2, -2.3, or -2.4, a maximum response of >50% and an AC50 of < 10 uM. All compounds from screening analysis were tested in Vector (empty vector control), MDR-19 (P-gp overexpressing), zebrafish abcb4 (ZF Abcb4) and abcb5 (ZF Abcb5) expression cell lines.
1. Tobie D Lee, Olivia W Lee, Kyle R Brimacombe, Lu Chen, Rajarshi Guha, Sabrina Lusvarghi, Bethilehem G Tebase, Carleen Klumpp-Thomas, Robert W Robey, Suresh V Ambudkar, Min Shen, Michael M Gottesman, Matthew D Hall. A High-Throughput Screen of a Library of Therapeutics Identifies Cytotoxic Substrates of P-glycoprotein. Mol Pharmacol. 2019, Nov;96(5):629-640.
N=C(N)c1ccc(OCCCCCOc2ccc(C(=N)N)cc2)cc1 was tested, and the Potency was “inactive”. With COC(C(=O)N1Cc2[nH]nc(NC(=O)c3ccc(N4CCN(C)CC4)cc3)c2C1)c1ccccc1 (stereo unspecified) the Potency was “inactive”. Cc1ccc(C(=O)N(CCCN)C(c2nc3cc(Cl)ccc3c(=O)n2Cc2ccccc2)C(C)C)cc1 (stereo unspecified) was tested, and the Potency was 20.9 µM (active). In the case of C#Cc1cccc(Nc2ncnc3cc(OC)c(OCCCCCCC(=O)NO)cc23)c1, the Potency is reported as 13.2 µM (active). With C[C@@H]1O[C@@H](O[C@H]2[C@@H](OC(=O)[C@]34CCC(C)(C)CC3C3=CCC5[C@@]6(C)C[C@H](O)[C@H](O[C@@H]7O[C@H](CO)[C@@H](O)[C@H](O)[C@H]7O[C@@H]7OC[C@@H](O)[C@H](O)[C@H]7O)[C@@](C)(C(=O)O)C6CC[C@@]5(C)[C@]3(C)CC4)OC[C@H](O)[C@@H]2O)[C@H](O)[C@H](O)[C@H]1O[C@@H]1OC[C@@H](O)[C@H](O)[C@H]1O (stereo partly specified) the activity change, negative = inhibition was -5.3% [at 8.96 µM] (inactive). For CN(C)C1CCN(C(=O)c2ccc(NC(=O)Nc3nc(N4CCOCC4)nc(N4CCOCC4)n3)cc2)CC1, the Potency was “inactive”. COc1cc2ncn(-c3cc(OCc4ccccc4C(F)(F)F)c(C(N)=O)s3)c2cc1OC was tested, and the Potency was 19.1 µM (active). For CC(C)C[C@@H](C=O)NC(=O)[C@H](CC(C)C)NC(=O)[C@H](CC(C)C)NC(=O)OCc1ccccc1 (Cbz-Leu-Leu-Leu-aldehyde), the Potency was 2.96 µM (active). For Cc1nc(Nc2n[nH]c3c2CN(C(=O)N[C@H](CN(C)C)c2ccccc2)C3(C)C)c2sccc2n1, the Potency was “inactive”. In the case of Cc1c2oc3c(C)ccc(C(=O)N[C@@H]4C(=O)NC(C(C)C)C(=O)N5CCC[C@H]5C(=O)N(C)CC(=O)N(C)C(C(C)C)C(=O)O[C@@H]4C)c3nc-2c(C(=O)N[C@@H]2C(=O)NC(C(C)C)C(=O)N3CCC[C@H]3C(=O)N(C)CC(=O)N(C)C(C(C)C)C(=O)O[C@@H]2C)c(N)c1=O (stereo partly specified) (I: T[ξV]P[Sar][ξNMeV] / II: T[ξV]P[Sar][ξNMeV]; ester I:1-I:C, II:1-II:C; linker I:N-II:N via Actinocin(9to1)), the Potency is reported as 0.418 µM (active). CC(C)CC(=O)Nc1n[nH]c2c1CN(C(=O)C1CCN(C)CC1)C2(C)C was tested, and the Potency was “inactive”.
